“And” between values parts separate entries of the source, which are not always exact repeats. Identical values can stand only once.

For assay [1], the target named is Tyrosine-protein kinase receptor UFO (Homo sapiens) (UniProt P30530). Conditions: at 1 µM.
Assay [2] deals with Tyrosine-protein kinase Blk (Homo sapiens) (UniProt P51451). Conditions: at 0.1 µM.
The target is the same in assay [3]. To be noted: at 1 µM.
Assay [4] has as its target T1, Cytoplasmic tyrosine-protein kinase BMX (Homo sapiens) (UniProt P51813).
T1 sequence (whole entry): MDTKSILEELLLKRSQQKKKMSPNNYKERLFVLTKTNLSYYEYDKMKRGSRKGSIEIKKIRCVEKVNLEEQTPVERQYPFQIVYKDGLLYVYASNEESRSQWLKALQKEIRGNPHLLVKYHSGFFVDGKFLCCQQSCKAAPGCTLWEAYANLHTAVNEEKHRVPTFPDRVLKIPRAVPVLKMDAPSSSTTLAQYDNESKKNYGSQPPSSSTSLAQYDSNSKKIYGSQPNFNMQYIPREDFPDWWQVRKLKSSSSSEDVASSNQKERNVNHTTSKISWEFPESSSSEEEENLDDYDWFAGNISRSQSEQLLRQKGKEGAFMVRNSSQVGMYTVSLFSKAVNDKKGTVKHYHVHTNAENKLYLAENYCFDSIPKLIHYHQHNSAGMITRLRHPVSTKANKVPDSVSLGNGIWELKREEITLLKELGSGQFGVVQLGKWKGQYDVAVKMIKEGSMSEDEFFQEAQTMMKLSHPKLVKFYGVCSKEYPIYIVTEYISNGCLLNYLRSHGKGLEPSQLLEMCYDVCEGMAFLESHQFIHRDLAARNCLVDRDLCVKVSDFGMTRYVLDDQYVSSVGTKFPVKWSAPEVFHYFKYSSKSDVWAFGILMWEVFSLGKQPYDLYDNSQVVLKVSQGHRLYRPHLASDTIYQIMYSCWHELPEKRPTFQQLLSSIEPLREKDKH
To be noted: at 0.1 µM.

Assay [5] deals with T1, Cytoplasmic tyrosine-protein kinase BMX (Homo sapiens). Conditions: at 1 µM.
Assay [6] concerns the target Protein-tyrosine kinase 6 (Homo sapiens) (UniProt Q13882). Conditions: at 0.1 µM.
For assay [7] the target is unchanged. To be noted: at 1 µM.
Assay [8] concerns the target Tyrosine-protein kinase BTK (Homo sapiens) (UniProt Q06187). Conditions: at 0.1 µM.
The target is the same in assay [9]. Conditions: at 1 µM.
Assay [10] deals with Tyrosine-protein kinase CSK (Homo sapiens) (UniProt P41240). To be noted: at 0.1 µM.
For assay [11] the target is unchanged. Conditions: at 1 µM.
Assay [12] deals with T2, Discoidin domain-containing receptor 2 (Homo sapiens) (UniProt Q16832).
T2 sequence (whole entry): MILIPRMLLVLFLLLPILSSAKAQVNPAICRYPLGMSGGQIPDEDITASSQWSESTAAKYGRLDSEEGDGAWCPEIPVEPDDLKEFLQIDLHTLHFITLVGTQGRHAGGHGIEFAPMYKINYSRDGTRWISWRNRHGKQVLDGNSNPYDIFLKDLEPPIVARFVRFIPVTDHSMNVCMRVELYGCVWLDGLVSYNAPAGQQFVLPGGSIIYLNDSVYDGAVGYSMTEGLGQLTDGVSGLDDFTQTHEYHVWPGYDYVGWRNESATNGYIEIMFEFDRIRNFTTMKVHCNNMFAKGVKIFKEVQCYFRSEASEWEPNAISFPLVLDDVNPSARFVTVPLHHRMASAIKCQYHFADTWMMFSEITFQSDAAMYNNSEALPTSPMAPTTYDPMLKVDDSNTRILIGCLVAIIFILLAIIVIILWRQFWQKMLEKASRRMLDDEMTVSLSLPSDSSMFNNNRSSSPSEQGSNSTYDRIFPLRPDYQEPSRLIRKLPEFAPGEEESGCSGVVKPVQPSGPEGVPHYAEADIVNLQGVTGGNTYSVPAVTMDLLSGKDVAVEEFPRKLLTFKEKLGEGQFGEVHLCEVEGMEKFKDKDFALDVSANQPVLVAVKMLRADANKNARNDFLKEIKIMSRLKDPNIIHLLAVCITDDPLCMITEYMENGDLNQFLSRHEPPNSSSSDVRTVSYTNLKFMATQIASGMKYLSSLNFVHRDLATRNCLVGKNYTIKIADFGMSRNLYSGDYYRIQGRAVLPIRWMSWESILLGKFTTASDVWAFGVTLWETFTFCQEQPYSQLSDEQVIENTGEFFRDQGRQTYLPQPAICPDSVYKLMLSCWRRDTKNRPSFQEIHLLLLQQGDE
Conditions: at 0.1 µM.

Assay [13] addresses T2, Discoidin domain-containing receptor 2 (Homo sapiens). Conditions: at 1 µM.
Assay [14] deals with Epidermal growth factor receptor (Homo sapiens) (UniProt P00533). Conditions: at 0.1 µM.
For assay [15] the target is unchanged. Conditions: at 1 µM.
Assay [16] concerns Epidermal growth factor receptor (Homo sapiens), P00533 [L858R]. Conditions: at 0.1 µM.
For assay [17] the test system is unchanged. Conditions: at 1 µM.
Assay [18] relates to Epidermal growth factor receptor (Homo sapiens), P00533 [L861Q]. To be noted: at 0.1 µM.
For assay [19] the test system is unchanged. To be noted: at 1 µM.
Assay [20] concerns Epidermal growth factor receptor (Homo sapiens), P00533 [T790M]. To be noted: at 0.1 µM.

Chain of Tyrosine-protein kinase receptor UFO (Homo sapiens) (P30530 whole entry): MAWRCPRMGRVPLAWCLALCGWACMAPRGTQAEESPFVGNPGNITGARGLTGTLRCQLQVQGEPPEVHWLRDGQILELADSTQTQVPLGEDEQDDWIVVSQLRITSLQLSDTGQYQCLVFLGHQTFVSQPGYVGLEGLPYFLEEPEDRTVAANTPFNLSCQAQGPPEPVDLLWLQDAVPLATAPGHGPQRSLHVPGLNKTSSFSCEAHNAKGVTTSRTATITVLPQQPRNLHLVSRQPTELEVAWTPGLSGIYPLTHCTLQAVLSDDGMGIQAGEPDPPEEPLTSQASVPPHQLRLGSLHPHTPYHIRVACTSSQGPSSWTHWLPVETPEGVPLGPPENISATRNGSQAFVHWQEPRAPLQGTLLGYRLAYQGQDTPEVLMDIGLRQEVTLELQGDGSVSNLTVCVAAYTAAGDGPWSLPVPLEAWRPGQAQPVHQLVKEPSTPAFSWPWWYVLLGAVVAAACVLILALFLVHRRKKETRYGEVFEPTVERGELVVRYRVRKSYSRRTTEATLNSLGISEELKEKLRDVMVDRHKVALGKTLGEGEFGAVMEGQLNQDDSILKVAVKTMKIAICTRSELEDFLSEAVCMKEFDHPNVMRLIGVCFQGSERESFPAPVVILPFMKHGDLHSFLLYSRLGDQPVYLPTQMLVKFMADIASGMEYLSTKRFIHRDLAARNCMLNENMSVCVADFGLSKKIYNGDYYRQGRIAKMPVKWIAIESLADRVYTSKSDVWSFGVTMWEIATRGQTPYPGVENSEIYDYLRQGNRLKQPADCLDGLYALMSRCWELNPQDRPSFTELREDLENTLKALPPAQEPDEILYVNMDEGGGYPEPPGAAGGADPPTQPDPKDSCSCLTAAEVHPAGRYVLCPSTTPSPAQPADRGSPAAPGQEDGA
Chain of Epidermal growth factor receptor (Homo sapiens) (P00533 whole entry): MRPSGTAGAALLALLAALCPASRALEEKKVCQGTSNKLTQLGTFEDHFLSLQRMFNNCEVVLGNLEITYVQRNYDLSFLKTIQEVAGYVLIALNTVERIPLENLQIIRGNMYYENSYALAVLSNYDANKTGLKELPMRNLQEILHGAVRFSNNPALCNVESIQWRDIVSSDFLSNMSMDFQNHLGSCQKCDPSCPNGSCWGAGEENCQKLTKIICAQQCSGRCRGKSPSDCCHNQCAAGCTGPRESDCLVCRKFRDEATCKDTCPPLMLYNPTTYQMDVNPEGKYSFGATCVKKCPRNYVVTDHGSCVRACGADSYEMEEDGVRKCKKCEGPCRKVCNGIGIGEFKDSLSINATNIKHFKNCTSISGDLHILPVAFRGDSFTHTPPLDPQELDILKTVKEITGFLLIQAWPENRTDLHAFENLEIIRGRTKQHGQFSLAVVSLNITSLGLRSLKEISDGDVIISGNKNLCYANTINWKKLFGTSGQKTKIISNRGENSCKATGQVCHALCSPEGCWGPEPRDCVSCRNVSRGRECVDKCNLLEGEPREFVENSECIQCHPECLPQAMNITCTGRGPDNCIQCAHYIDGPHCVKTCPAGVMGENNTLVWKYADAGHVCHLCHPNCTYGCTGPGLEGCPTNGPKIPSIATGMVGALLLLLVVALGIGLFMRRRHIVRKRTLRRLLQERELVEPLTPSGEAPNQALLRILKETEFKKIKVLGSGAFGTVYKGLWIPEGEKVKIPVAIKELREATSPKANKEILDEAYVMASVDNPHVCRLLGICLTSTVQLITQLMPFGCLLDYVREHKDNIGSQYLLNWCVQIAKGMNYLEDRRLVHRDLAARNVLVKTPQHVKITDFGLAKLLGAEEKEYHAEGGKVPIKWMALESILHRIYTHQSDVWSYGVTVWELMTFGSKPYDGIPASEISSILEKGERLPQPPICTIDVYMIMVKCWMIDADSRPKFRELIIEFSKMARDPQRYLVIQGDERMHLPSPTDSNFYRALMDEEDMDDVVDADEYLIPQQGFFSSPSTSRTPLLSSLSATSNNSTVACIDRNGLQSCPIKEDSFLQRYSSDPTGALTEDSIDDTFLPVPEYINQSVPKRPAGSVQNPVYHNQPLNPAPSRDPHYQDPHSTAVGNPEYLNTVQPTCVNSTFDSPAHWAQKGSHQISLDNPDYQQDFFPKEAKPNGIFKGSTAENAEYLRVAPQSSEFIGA
Chain of Tyrosine-protein kinase CSK (Homo sapiens) (P41240 2-450 limits assumed): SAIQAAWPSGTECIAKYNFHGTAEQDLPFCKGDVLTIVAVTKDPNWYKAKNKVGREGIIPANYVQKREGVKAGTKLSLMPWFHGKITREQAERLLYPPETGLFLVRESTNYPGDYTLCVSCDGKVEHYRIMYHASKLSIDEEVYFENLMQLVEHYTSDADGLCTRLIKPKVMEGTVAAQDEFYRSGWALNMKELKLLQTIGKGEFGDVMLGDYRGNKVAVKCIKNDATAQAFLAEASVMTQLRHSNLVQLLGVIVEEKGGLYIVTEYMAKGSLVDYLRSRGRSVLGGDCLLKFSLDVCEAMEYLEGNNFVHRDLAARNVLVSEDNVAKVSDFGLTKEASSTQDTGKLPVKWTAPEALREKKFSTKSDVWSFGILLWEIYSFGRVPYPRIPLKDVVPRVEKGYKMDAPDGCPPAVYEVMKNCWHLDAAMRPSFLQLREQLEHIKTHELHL
Chain of Tyrosine-protein kinase BTK (Homo sapiens) (Q06187 whole entry): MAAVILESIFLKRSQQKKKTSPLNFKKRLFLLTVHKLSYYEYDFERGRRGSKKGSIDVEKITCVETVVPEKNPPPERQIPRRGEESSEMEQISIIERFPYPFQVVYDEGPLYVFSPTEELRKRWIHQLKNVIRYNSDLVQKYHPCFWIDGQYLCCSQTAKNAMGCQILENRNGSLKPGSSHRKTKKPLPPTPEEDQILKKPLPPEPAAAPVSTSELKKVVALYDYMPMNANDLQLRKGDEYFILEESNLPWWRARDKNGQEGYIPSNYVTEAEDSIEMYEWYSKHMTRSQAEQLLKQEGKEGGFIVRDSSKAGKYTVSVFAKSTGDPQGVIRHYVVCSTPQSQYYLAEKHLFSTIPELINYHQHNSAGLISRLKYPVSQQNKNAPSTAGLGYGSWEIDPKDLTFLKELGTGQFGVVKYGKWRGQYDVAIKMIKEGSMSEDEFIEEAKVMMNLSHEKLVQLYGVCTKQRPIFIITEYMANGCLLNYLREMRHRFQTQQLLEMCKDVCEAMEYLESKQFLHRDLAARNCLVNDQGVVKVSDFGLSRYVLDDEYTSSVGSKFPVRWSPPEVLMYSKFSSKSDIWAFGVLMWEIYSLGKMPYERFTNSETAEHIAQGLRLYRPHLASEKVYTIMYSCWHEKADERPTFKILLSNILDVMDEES
Chain of Epidermal growth factor receptor (Homo sapiens), P00533 [L861Q] (P00533 whole entry L861Q): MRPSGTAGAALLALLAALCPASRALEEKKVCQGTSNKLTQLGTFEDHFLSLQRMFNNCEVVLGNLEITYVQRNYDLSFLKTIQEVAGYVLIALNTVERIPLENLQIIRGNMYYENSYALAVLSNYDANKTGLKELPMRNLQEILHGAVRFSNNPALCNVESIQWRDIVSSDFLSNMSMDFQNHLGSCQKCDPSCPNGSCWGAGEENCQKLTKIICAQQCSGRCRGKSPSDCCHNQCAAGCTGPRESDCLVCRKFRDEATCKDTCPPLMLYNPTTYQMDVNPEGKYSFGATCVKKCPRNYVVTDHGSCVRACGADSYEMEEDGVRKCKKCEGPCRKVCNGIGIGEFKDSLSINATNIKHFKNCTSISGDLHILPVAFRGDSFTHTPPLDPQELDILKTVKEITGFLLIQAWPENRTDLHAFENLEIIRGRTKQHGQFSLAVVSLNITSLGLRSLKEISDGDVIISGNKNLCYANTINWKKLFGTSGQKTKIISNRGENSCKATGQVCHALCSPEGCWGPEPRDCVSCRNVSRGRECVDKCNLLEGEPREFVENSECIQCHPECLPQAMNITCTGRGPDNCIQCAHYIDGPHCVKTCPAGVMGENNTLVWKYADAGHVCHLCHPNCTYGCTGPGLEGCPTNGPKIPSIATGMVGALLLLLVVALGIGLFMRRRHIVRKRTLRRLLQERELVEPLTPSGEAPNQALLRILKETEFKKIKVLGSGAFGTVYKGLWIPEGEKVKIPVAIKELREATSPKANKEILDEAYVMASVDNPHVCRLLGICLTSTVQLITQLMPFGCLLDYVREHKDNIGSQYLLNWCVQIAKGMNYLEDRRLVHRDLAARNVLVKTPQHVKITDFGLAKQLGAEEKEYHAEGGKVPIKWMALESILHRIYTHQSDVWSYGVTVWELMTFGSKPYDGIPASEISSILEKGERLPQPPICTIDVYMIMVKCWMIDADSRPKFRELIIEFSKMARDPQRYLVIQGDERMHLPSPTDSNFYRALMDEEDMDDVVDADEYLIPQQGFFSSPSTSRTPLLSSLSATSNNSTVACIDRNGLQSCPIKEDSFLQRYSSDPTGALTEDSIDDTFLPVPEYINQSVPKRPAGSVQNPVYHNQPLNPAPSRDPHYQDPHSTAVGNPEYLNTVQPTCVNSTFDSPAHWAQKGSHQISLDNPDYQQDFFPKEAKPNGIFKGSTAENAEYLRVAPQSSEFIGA
Chain of Tyrosine-protein kinase Blk (Homo sapiens) (P51451 2-505 limits assumed): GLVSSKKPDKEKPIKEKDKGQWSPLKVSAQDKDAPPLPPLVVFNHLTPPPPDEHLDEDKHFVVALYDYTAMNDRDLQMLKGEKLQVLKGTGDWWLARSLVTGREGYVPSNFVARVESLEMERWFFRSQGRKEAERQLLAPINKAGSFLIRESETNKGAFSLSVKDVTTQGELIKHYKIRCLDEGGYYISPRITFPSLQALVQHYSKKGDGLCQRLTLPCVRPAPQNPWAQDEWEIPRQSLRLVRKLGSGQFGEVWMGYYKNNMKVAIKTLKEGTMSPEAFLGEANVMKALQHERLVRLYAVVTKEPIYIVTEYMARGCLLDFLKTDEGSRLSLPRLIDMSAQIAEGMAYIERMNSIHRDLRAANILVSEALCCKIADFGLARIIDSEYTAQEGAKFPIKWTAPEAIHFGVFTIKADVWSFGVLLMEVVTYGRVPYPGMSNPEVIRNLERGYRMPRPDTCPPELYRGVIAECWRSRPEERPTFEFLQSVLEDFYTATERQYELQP

With `COc1ccc(Nc2ncc(-c3ccccc3)o2)cc1OC`, the inhibition in assay [1] is 3.31%; in [2], 1.21%; in assay [3], 24.1%; in assay [4] it was -7.7%; in assay [5], 4.92%; in [6], 0.75%. Moreover, the inhibition was 2.71% in assay [7]; 0.8% in assay [8]; 2.81% in assay [9]; 1.21% in [10]; -1.08% in [11]; -0.12% in assay [12]. Moreover, the inhibition in assay [13] is 5.66%; in [14], 1.83%; in assay [15], 5.16%; in assay [16] it was -1.38%; in [17], 2.96%; in assay [18] it was -1.19%. The inhibition came out at 0.83% in [19] and 0.72% in [20].
For `Cc1c2ccc(N(C)c3ccnc(Nc4cccc(S(N)(=O)=O)c4)n3)cc2nn1C`, the inhibition was 1.26% in assay [1]; 5.04% in [2]; 56.5% in assay [3]; -1.19% in [4]; 17% in assay [5]; 13.8% in assay [6]. The inhibition in assay [7] is 51.2%; in assay [8], -2.88%; in [9] it was 1.31%; in assay [10], 5.79%; in [11], 19%; in assay [12], 11.4%. In addition, the inhibition in [13] was 65%; in assay [14], -3.87%; in [15], 0.64%; in assay [16] it was 3.16%; in assay [17] it was 11.9%; in assay [18] it was 5.08%. Besides, the values for the inhibition in [19] and in assay [20] were 3.69% and 3.44%, respectively.
With `Cc1cc(O)cc(C)c1/C=C/c1cncc(C(=O)OC(C)(C)C)c1`, the inhibition was -3.72% in [1]; 4.36% in assay [2]; 21.7% in [3]; 9.3% in assay [4]; 47.3% in assay [5]; 18.1% in assay [6]. For the same compound, the inhibition in assay [7] stood at 67.5%; in [8], 0.92%; in [9], 12.8%; in assay [10], 7.62%; in assay [11], 32.9%; in [12], 1.51%. The inhibition in assay [13] is 2.49%; in assay [14], 1.62%; in assay [15], 5.14%; in assay [16], 3.7%; in assay [17] it was 17%; in assay [18], 2.25%. In addition, the inhibition was determined as 4.72% in [19] and 0.92% in assay [20].
Turning to `CCN1CCC(C(=O)Nc2n[nH]c3nnc(-c4cccc(F)c4F)cc23)CC1`, the inhibition in assay [1] is 2.22%; in assay [2] it was 0.62%; in assay [3] it was 2.33%; in assay [4] it was -0.1%; in assay [5], 1.04%; in assay [6], -0.63%. The inhibition in assay [7] was -0.63%; in [8], 0%; in assay [9], -0.5%; in assay [10], 2.49%; in assay [11], -0.26%; in [12] it was 1.13%. In addition, the inhibition in [13] was 1.17%; in [14], 1.21%; in [15] it was 2.27%; in assay [16] it was -0.75%; in assay [17] it was 1.38%; in assay [18], -0.05%. Also, the inhibition in [19] was -0.76%; in [20], -1.59%.
For the compound `O=C(O[C@H]1CN[C@H](C#Cc2cc3ncnc(Nc4ccc5c(ccn5Cc5cc(F)ccc5F)c4)c3s2)C1)N1CCOCC1`, the inhibition is -5.54% in assay [1]; 2.36% in assay [2]; 8.13% in [3]; 4.47% in assay [4]; 4.96% in assay [5]; 3.43% in [6]. Also, the inhibition is 4.9% in assay [7]; 0.02% in assay [8]; 2.23% in assay [9]; 3.21% in assay [10]; 2.68% in assay [11]; 2.04% in assay [12]. Moreover, the inhibition in [13] amounted to 2.8%; in assay [14] it was 65.5%; in assay [15], 76.4%; in assay [16] it was 11.2%; in assay [17], 53.6%; in assay [18] it was 22.6%. The inhibition in assay [19] worked out at 39%; in assay [20], 20%.
As for `CC(C)c1ccc(-c2cc(-c3c[nH]nc3-c3ccccn3)ccn2)cc1`, the inhibition was 2.69% in [1]; 1.02% in [2]; 0.42% in assay [3]; -0.47% in assay [4]; 2.05% in assay [5]; -0.52% in [6]. Also, the inhibition in [7] is 0.14%; in [8] it was -1.28%; in assay [9], -1.36%; in assay [10], 1.02%; in assay [11] it was -3.97%; in assay [12], 3.76%. The inhibition in assay [13] amounted to 4.98%; in assay [14] it was 1.84%; in [15], 3.14%; in assay [16] it was 1.78%; in [17], 0.3%; in [18], 0.09%. For the same compound, the values for the inhibition in assay [19] and in assay [20] were -0.98% and -0.66%, respectively.
Consider `Nc1nccc(-c2c(-c3ccc(F)cc3)ncn2C2CCNCC2)n1`, for which the inhibition was 8.06% and 1.45% in assay [1]; -1.45% and 0.8% in [2]; -0.17% and 2.22% in assay [3]; 1.14% and -5.53% in assay [4]; -1.15% and 0.2% in assay [5]; -3.88% and 1.44% in assay [6]. Further, the inhibition in assay [7] was 2.01% and 4.41%; in [8], -0.49% and -0.93%; in [9], -0.59% and 0.22%; in [10] it was -4.42% and 4.09%; in [11], -3.76% and 3.13%; in assay [12], -1.68% and 1.35%. The inhibition in [13] was 0.32%; in [14] it was -0.4% and 2.01%; in assay [15] it was 5.66% and 6.46%; in [16] it was -0.59% and 2.85%; in assay [17] it was 6.1% and 10.9%; in [18] it was -3.23% and 1.91%. In addition, the inhibition in assay [19] was 1.42% and 4.42%; in assay [20], -2.84% and -2.65%.
